# Measurements reported in PubChem BioAssay (NCI).
# This is part of a sample that, as a whole, favours compounds with a hit. Of some 83,000 tested, about 20% had one in any assay.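 Treatment: one concentration, 48 hours, 96-well format. Scoring: percent growth, with anything below 10 considered active.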 Values without a mark were called inactive. Activity calls are given as the source filed them.
# How the values were obtained:
# Experiment in all cases: NCI-60 one-dose screen, 48 h (100 = growth as untreated, 0 = no growth, -100 = all killed)
# Settings in all cases: 10 µM unless noted
# HCT-15 colon = tested on: HCT-15 colon
# HT29 colon = tested on: HT29 colon
# SNB-75 CNS = tested on: SNB-75 CNS
# SNB-19 CNS = tested on: SNB-19 CNS
# U251 CNS = tested on: U251 CNS
# PC-3 prostate = tested on: PC-3 prostate
# SK-MEL-5 melanoma = tested on: SK-MEL-5 melanoma
# UACC-62 melanoma = tested on: UACC-62 melanoma
# LOX IMVI melanoma = tested on: LOX IMVI melanoma
# SK-MEL-28 melanoma = tested on: SK-MEL-28 melanoma
# SK-MEL-2 melanoma = tested on: SK-MEL-2 melanoma
# EKVX NSCLC = tested on: EKVX NSCLC
# SN12C renal = tested on: SN12C renal
# UO-31 renal = tested on: UO-31 renal
# TK-10 renal = tested on: TK-10 renal
# ACHN renal = tested on: ACHN renal
# CAKI-1 renal = tested on: CAKI-1 renal
# A498 renal = tested on: A498 renal
# CCRF-CEM leukemia = tested on: CCRF-CEM leukemia
# MOLT-4 leukemia = tested on: MOLT-4 leukemia
SMILES,growth (HCT-15 colon) [%],growth (HT29 colon),growth (SNB-75 CNS),growth (SNB-19 CNS) [%],growth (U251 CNS) [%],growth (PC-3 prostate) [%],growth (SK-MEL-5 melanoma) [%],growth (UACC-62 melanoma) [%],growth (LOX IMVI melanoma) [%],growth (SK-MEL-28 melanoma) [%],growth (SK-MEL-2 melanoma),growth (EKVX NSCLC) [%],growth (SN12C renal) [%],growth (UO-31 renal) [%],growth (TK-10 renal) [%],growth (ACHN renal) [%],growth (CAKI-1 renal) [%],growth (A498 renal),growth (CCRF-CEM leukemia),growth (MOLT-4 leukemia) [%]
CCN(c1cc(-c2ccc(CN3CCC(/C=C/S(=O)(=O)c4ccccc4)CC3)cc2)cc(C(=O)NCc2c(C)cc(C)[nH]c2=O)c1C)C1CCOCC1,54.8,21.2%,37.5%,80.1,66.9,53.7,71.9,76.6,68.9,97.9,92.5%,87.4,63.6,44.7,121,80,51.4,51.1%,38.2%,26.8
CCN(CC)CC#CCOC(=O)[C@]1(C)CCC[C@]2(C)c3ccc(C(C)C)cc3CC[C@@H]12,52.4,46.5%,97.5%,92,79.7,64.3,77.1,71.8,92.6,84.8,98.6%,86.6,83.8,65,102,92.1,94.5,82.9%,4.53% (active),82.9
Cc1ccc(NC(=O)N/C(N)=N/c2nc(=O)c3ccccc3s2)cc1,104,103%,83.1%,93,99.7,101,93.4,83,104,102,106%,93.7,93.8,90.4,116,102,86.9,63%,-23% (active),99.8
O=C(NCc1ccc(Cn2c(=O)sn(-c3ccc(Cl)cc3)c2=O)cc1)OCc1ccc2c(Cl)cc(Cl)c(O)c2n1,15.7,111%,69%,39.1,36.3,35.5,33,33.4,31.6,47,74.3%,44,38.1,13,63.7,26,52.1,70.1%,31.9%,19.3
N#Cc1ccccc1OCC(=O)Nc1nc2c(s1)COc1ccccc1-2,103,104%,82.7%,102,98.8,102,103,82.4,90.6,116,88.7%,86.7,96.2,72.4,140,102,99.2,130%,96%,77.5
Cn1c(=O)c2c(nc(Nc3cc(=O)[nH]c(=O)[nH]3)n2Cc2ccccc2)n(C)c1=O,98.3,-4.46% (active),-21% (active),96.9,12.2,92.2,98.1,88.3,92.3,101,-2.98% (active),90,95.2,79.5,14.3,100,37.9,-13.8% (active),95.1%,92.7
